Records with an inconclusive call do not appear. The source made the active and inactive calls. Unless noted, calls follow the shape of the dose curve; as a rule, active = well fitted curve in either direction with a large enough effect (not every such curve was filed as active); inconclusive = small, poorly fitted or top-dose-only effect, or another doubt; inactive = flat fitted curve, though single readings scatter.
Assays:
[1] = AP1 Signaling Pathway (AID 357); conditions: ME-180 AP-1-bla reporter, EGF-induced, beta-lactamase ratio, 5 h; at 17.2 µM (top of the series) unless noted;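 also: ME-180 reporter cells stimulated with EGF at its EC50 level; % is scaled to controls: 0 for no effect and ±100 for the full control effect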
In short: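 Cells are seeded overnight, exposed to compound titrations and an EC50 level of EGF for 5 hours at 37 °C, then loaded with CCF4 dye for 2.5 hours. Beta-lactamase activity under the AP-1 element is read as a blue/green ratio.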

[2] = NFAT Signaling Pathway (AID 444); conditions: Jurkat NFAT-bla M1, carbachol, beta-lactamase ratio, 5 h; at 17.2 µM (top of the series) unless noted;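 also: carbachol stimulus at about its EC50 of 1 µM final; % is scaled to controls: 0 for no effect and ±100 for the full control effect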
In short: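 Jurkat cells with NFAT-driven β-lactamase reporter and co-expressed M1 receptor, stimulated with carbachol (final 1 uM, ~EC50), compound titration, 5 h at 37 °C. CCF4 loaded 1 h at RT; 460/530 nm ratio gave %activity and AC50.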

[3] = Stat Signaling Pathway (AID 446); conditions: ME-180 SIE beta-lactamase reporter, IL-6 stimulated, 5 h; at 17.2 µM (top of the series) unless noted;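 also: ME-180 cervical cancer cells given 40 pM IL-6 alongside compound; SIE-controlled beta-lactamase reporter measured as 460/530 nm FRET emission ratio; % is scaled to controls: 0 for no effect and ±100 for the full control effect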
In short: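 ME-180 cells carrying a SIE-driven beta-lactamase reporter are stimulated with 40 pM IL-6 for 5 h at 37C in the presence of compound. The 460/530 nm FRET substrate ratio is read after 2.5 h at RT. Data are normalised to 300 pM IL-6 and to 125 nM JAK inhibitor controls.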

[4] = molecular target: Glucocorticoid receptor (Homo sapiens) (UniProt P04150); test: GR-GFP Redistribution (AID 450;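 active = compounds whose dose series gives a full or clear partial fitted curve of increased nuclear translocation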; also: potency is read from the fitted curve at half-maximal effect)
Glucocorticoid receptor (Homo sapiens), sequence (P04150 whole entry, looked up, the tested form may be a part): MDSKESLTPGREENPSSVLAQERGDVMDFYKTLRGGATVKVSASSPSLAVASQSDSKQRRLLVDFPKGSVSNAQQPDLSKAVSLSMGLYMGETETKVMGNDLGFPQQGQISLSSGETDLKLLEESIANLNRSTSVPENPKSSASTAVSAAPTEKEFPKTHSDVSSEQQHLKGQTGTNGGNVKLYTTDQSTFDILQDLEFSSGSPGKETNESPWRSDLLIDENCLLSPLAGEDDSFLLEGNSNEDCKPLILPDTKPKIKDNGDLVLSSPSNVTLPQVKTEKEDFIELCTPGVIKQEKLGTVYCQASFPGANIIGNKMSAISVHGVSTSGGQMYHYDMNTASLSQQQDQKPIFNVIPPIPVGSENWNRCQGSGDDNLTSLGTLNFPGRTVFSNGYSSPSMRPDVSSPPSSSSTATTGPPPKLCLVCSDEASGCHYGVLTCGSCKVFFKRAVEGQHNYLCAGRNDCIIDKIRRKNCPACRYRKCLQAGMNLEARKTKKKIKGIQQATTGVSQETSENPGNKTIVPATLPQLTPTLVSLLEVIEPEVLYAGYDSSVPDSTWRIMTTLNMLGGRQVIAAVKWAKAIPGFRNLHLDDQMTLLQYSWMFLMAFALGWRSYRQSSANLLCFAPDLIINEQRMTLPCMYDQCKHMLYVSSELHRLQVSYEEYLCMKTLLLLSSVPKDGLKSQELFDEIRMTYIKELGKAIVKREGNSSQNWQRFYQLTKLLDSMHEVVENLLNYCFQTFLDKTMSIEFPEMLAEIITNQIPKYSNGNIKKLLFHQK

[5] = molecular target: Cytochrome P450 1A2 (Homo sapiens) (UniProt P05177); test: p450-cyp1a2 (AID 410; calls by dose curve; also: potency is read from the fitted curve at half-maximal effect;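 as to activity change, negative = inhibition: -100% = full effect of reference inhibitor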)
Cytochrome P450 1A2 (Homo sapiens), sequence (P05177 whole entry, looked up): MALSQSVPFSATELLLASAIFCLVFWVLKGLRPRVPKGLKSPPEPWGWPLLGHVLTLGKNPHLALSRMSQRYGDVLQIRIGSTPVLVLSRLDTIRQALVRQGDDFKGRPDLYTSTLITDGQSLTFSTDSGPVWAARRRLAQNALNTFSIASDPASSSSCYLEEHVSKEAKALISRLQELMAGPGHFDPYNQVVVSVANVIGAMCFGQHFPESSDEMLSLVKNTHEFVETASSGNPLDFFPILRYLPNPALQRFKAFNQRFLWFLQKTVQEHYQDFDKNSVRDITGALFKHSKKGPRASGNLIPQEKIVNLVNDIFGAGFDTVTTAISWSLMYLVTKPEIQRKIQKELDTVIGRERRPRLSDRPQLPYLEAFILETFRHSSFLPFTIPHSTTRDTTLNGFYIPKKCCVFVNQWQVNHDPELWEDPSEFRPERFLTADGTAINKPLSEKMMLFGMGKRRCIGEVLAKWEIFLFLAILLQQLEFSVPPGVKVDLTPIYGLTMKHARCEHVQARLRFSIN
In short: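 20nM CYP1A2 with 100uM Luciferin-ME (at Km) in 100mM KPO4; compound preincubated 10 min, NADPH regeneration added, 60 min at room temperature. Luciferin quantified by luminescence after detection reagent; normalized to 57 uM furafylline.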

[6] = molecular target: Mitogen-activated protein kinase 10 (Mus musculus) (UniProt Q61831); test: JNK3 AlphaScreen Assay (AID 530);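 also: kinase came from lysate of stimulated human HepG2 cells; signal reports phosphorylation of biotinylated GST-cJun 1-79 at Ser73 with 10 µM ATP; % is scaled to controls: 0 for no effect and ±100 for the full control effect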
In short: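 Pre-activated (IL-1β/TNFα) JNK3 in HepG2 lysates phosphorylates biotin-GST-cJun(1-79), 10 uM ATP; anti-phospho-cJun(Ser73) AlphaScreen read at room temperature, pH 7.6 Tris buffer. Compounds pre-incubated 15 min as titrations.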

[7] = qHTS Assay for Identification of Small Molecule Agonists for Hypoxia Response Element Signaling Pathway (AID 914; active = well fitted activation curve with a large enough effect in the signal ratio, with a control signal flat, not every such curve was filed as active; the % refers to the signal ratio; also: % of control where 0% means no effect); conditions: ME-180 (cervical carcinoma) HRE-bla reporter, beta-lactamase ratio, CoCl2, 17 h; activation: stronger effect = higher value
In short: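 HRE-bla ME-180 cells, overnight plating in Opti-MEM with 0.5% dialyzed FBS; cpd titration + EC50 CoCl2, 17 h, 37 degrees Celsius; CCF4 2.5 h RT; 460/530 nm ratio; AC50.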

[8] = molecular target: Glucocorticoid receptor (Homo sapiens) (UniProt P04150); test: GR-EFC Redistribution (AID 451; calls by dose curve; also: potency is read from the fitted curve at half-maximal effect); conditions: CHO-K1 GR-EFC translocation, beta-gal luminescence, 2 h
In short: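 CHO-K1 cells expressing nuclear EA and GR-ED fragments of b-gal; compounds titrated up to 46 uM final, 2 h at 37 C. GR nuclear translocation read as complemented b-gal luminescence after 1 h RT detection.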

[9] = molecular target: 3',5'-cyclic-AMP phosphodiesterase 4B (Homo sapiens) (UniProt Q07343); test: qHTS Assay for Inhibitors of PDE-IV (AID 607; active = well fitted activation curve with a large enough effect in the main read-out, with a control signal flat, not every such curve was filed as active; also: % of control where 0% means no effect)
3',5'-cyclic-AMP phosphodiesterase 4B (Homo sapiens), sequence (Q07343 whole entry, looked up): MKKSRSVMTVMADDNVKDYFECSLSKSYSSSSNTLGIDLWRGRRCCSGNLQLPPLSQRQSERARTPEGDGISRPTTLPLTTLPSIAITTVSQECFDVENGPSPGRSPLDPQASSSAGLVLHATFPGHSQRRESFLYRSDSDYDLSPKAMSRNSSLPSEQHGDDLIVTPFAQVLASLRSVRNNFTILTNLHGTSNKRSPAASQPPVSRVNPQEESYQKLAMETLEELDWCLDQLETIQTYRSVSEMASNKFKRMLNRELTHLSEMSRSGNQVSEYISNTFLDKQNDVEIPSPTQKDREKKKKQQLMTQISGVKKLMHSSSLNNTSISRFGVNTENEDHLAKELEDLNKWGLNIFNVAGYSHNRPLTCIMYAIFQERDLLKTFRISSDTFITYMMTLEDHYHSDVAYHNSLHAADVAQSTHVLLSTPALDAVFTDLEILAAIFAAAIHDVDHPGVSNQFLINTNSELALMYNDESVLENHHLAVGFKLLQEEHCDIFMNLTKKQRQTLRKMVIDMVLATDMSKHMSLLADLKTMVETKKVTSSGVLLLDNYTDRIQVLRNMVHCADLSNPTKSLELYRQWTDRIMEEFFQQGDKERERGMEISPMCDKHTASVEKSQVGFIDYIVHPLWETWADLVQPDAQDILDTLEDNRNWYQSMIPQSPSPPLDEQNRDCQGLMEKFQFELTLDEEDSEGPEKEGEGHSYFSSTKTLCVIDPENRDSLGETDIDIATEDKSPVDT
In short: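 HEK293 ACTOne cells with CNG channel (1000/well), endogenous PDE4; membrane potential dye, compounds up to 22.9 uM final. Fluorescence Ex 535/Em 590; RO 20-1724 (100 uM final) as reference.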

[10] = molecular target: Guanine nucleotide-binding protein G(i) subunit alpha-1 (Homo sapiens) (UniProt P63096); test: qHTS Assay for Inhibitors of RGS12 GoLoco Motif Activity (Green Fluorophore) (AID 879; active = well fitted curve in the direction sought with a large enough effect; an effect the other way counts as inactive or inconclusive;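 also: 0% = labeled peptide with Gαi1 and full inhibition = labeled peptide alone without protein; negative values mean loss of peptide binding seen as reduced polarization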)
Guanine nucleotide-binding protein G(i) subunit alpha-1 (Homo sapiens), sequence (P63096 whole entry, looked up): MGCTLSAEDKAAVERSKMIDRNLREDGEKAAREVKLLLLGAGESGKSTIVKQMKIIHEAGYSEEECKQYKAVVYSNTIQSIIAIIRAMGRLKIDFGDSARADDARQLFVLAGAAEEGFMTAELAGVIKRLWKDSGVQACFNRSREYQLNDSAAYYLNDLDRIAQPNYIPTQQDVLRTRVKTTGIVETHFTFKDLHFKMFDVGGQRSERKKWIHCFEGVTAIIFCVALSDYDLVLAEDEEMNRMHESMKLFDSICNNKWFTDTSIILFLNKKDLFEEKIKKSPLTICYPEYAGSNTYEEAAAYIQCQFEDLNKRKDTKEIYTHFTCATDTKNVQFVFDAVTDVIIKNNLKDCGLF
In short: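 Fluorescence polarization assay: 50 nM Gαi1 with 10 nM FITC-labeled RGS12 GoLoco peptide in 10 mM Tris pH 7.5, 150 mM NaCl, 0.1 mM GDP, 0.05% NP40, 10 min at room temperature with compound.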

[11] = molecular target: Cytochrome P450 3A4 (Homo sapiens) (UniProt P08684); test: qHTS Assay for Inhibitors and Substrates of Cytochrome P450 3A4 (AID 884; active = well fitted curve in the direction sought with a large enough effect; an effect the other way counts as inactive or inconclusive; also: % is scaled to controls: 0 for no effect and ±100 for the full control effect; nearly all actives have a fitted effect of over 50% in size)
Cytochrome P450 3A4 (Homo sapiens), sequence (P08684 whole entry, looked up): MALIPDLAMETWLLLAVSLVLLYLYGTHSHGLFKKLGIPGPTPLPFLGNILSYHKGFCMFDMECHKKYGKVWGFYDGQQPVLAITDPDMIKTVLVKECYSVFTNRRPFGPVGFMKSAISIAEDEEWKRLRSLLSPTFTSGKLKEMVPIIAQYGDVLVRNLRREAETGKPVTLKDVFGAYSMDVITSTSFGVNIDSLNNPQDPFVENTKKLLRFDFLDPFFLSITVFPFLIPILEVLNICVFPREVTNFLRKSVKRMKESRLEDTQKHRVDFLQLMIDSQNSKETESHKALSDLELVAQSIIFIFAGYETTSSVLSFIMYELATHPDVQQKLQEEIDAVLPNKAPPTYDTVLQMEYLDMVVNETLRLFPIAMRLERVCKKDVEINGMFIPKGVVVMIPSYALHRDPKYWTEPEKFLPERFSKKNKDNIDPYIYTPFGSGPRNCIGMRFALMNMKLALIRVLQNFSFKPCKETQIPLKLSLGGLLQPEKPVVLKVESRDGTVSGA
In short: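 20 nM human CYP3A4 with 25 uM Luciferin-PPXE (at KM) in 200 mM KPO4, preincubated 10 min with compound; NADPH regeneration started a 60 min RT reaction. Luciferin detected by luminescence, normalized to 57 uM ketoconazole as full inhibition.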

[12] = molecular target: Pyruvate kinase (Leishmania mexicana) (UniProt Q27686); test: qHTS Validation Assay for Inhibitors of Leishmania Mexicana Pyruvate Kinase (AID 945; active = well fitted curve in the direction sought with a large enough effect; an effect the other way counts as inactive or inconclusive;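 also: 0% = DMSO only neutral control wells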)
Pyruvate kinase (Leishmania mexicana), sequence (Q27686 2-499 E452W): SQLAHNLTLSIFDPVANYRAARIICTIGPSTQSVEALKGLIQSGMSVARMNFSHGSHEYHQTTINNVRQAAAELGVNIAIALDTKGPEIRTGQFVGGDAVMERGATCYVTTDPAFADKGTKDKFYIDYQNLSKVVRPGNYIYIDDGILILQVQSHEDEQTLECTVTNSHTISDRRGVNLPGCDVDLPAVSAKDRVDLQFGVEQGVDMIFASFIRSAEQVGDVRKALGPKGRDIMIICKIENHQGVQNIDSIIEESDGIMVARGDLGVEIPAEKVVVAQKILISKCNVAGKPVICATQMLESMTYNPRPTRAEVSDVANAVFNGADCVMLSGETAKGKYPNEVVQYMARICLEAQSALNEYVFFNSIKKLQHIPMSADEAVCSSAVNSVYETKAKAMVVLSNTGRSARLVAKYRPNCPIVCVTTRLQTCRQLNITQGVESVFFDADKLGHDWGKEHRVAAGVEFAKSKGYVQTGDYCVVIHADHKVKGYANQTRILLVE
In short: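 Luminescent ATP detection (PKLight) after a 1 h room-temperature reaction of 0.2 nM LmPYK E451W mutant with 0.5 mM PEP and 0.1 mM ADP at pH 7.2. Activity is normalized to DMSO-only control wells.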

[13] = molecular target: Pyruvate kinase PKM (Homo sapiens) (UniProt P14618); test: qHTS Assay for Activators of Human Muscle Pyruvate Kinase (AID 954; active = well fitted curve in the direction sought with a large enough effect, not every such curve was filed as active;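 also: 0% = uninhibited enzyme and -100% = no enzyme or full thiadiazolimine inhibition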)
Pyruvate kinase PKM (Homo sapiens), sequence (P14618 whole entry, looked up): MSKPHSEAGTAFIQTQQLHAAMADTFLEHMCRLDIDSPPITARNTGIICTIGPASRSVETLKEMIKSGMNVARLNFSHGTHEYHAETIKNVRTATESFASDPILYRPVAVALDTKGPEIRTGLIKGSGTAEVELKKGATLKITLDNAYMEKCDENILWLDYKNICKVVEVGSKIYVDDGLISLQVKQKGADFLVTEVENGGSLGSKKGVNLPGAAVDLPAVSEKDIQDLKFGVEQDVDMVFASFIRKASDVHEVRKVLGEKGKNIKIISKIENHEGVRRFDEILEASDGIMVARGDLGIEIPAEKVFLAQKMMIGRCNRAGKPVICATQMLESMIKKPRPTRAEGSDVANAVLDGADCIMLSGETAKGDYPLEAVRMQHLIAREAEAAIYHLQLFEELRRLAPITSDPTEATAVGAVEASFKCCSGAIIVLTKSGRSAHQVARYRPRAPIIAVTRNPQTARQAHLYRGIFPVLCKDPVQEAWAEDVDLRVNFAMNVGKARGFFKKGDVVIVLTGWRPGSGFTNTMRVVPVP
In short: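 Purified human PKM2 (0.1 nM) with 0.5 mM PEP (Km) and 0.1 mM ADP in 50 mM imidazole pH 7.2, KCl, MgCl2, 1 h at room temperature; ATP formed read by coupled luciferase luminescence. Normalized to no-enzyme/110 uM thiadiazolimine inhibition; 0.3 nM enzyme column for activation.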

[14] = molecular target: Alpha-galactosidase A (Homo sapiens) (UniProt P06280); test: Counterscreen for Glucocerebrosidase Inhibitors: qHTS Assay for Human alpha-Galactosidase at pH 4.5 (AID 992; active = well fitted curve in the direction sought with a large enough effect; an effect the other way counts as inactive or inconclusive; also: 0% is about no effect)
Alpha-galactosidase A (Homo sapiens), sequence (P06280 whole entry, looked up): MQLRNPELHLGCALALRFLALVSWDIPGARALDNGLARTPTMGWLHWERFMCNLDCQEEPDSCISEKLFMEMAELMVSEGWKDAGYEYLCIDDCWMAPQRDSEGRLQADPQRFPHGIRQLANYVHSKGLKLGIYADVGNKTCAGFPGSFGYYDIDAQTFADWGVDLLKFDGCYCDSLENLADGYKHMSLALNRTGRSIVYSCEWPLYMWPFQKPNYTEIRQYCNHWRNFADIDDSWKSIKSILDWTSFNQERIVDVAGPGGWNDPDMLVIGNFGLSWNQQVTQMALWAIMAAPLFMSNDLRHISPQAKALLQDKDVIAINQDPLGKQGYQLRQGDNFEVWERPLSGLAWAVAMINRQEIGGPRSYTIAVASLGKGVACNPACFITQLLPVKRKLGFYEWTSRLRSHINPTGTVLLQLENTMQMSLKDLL
In short: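 Human enzyme (2 nM) with 80 uM 4-methylumbelliferyl alpha-D-galactopyranoside in 50 mM citric acid, 0.005% Tween-20, pH 4.5, 20 min at room temperature. Compounds 0.7 nM–77 uM; fluorescence Ex 365/Em 440 after pH 10 stop; AC50 from Hill fits.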

[15] = molecular target: alpha-glucosidase (Oryza sativa, rice) (UniProt Q653V4); test: Counterscreen for Glucocerebrosidase Inhibitors: qHTS Assay for Rice alpha-Glucosidase at pH 5.0 (AID 997; active = well fitted curve in the direction sought with a large enough effect; an effect the other way counts as inactive or inconclusive;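 also: 0% = full activity with enzyme and -100% = basal without enzyme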)
In short: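 Rice alpha-glucosidase (4 nM final) with 400 uM 4-methylumbelliferyl-alpha-D-glucopyranoside in citrate buffer pH 5.0, 20 min at room temperature, stopped at pH 10; fluorescence 365/440 nm, compounds 0.7 nM–77 uM, AC50 from Hill fits.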

[16] = molecular target: Cytochrome P450 2C9 (Homo sapiens) (UniProt P11712); test: qHTS Assay for Inhibitors and Substrates of Cytochrome P450 2C9 (AID 883; active = well fitted curve in the direction sought with a large enough effect; an effect the other way counts as inactive or inconclusive; also: potency is read from the fitted curve at half-maximal effect; nearly all actives have a fitted effect of over 60% in size)
Cytochrome P450 2C9 (Homo sapiens), sequence (P11712 whole entry, looked up): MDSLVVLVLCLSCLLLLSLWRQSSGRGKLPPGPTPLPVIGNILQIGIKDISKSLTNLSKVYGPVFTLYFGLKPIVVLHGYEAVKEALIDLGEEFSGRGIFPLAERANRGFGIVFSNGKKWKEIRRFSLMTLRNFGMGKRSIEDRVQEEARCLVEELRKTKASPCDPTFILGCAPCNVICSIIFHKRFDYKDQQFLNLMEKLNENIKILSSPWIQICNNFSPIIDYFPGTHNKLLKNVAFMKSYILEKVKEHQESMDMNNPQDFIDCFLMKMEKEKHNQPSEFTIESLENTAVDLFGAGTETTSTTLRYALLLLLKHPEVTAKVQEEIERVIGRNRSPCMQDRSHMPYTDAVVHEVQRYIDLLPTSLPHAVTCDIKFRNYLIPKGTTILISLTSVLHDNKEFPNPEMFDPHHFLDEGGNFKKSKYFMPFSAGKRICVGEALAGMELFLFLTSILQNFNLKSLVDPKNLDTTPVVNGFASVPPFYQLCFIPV
In short: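 10nM CYP2C9 + 100uM Luciferin-H (=KM), 25mM KPO4; cpd 10 min 37C; NADPH regen, 60 min 37C; stop/detect with P450 Glo-Buffer 20 min; luminescence. Norm. to 57uM sulphaphenazole as full inhibition.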

O=C(CN1C(=O)c2ccccc2S1(=O)=O)NCCSCc1ccco1
inactive: activity change, negative = inhibition [1] -8.94% | activity change, negative = inhibition [2] 8.79% | activity, negative = inhibition [3] -4.36% | Potency [4] > 20.6 µM

Cc1nc(=O)c(-c2ccccc2)c(C)n1-c1ccc(S(N)(=O)=O)cc1
inactive: activity change, negative = inhibition [1] 7.15% | activity change, negative = inhibition [2] -1.07% | activity, negative = inhibition [3] 7.76% | Potency [4] > 20.6 µM

Cc1cc(-c2cc(C)c(O)c(C(C)(C)C)c2)cc(C(C)(C)C)c1O
inactive: activity change, negative = inhibition [1] -0.717% [at 7.69 µM] | activity, negative = inhibition [3] 14.1% [at 7.69 µM] | Potency [4] > 46 µM | activity change, negative = inhibition [6] -3.71% [at 11.4 µM] | activation [7] -9.94%
active: Potency [5] 0.631 µM

COc1cc2nc(N3CC=[N+](C(=O)c4ccco4)CC3)nc(N)c2cc1OC
inactive: activity change, negative = inhibition [1] -19.6% [at 38 µM] | Potency [4] > 46 µM | Potency [8] > 46 µM | Potency [6] | Potency [9] | outcome [10] | Potency [11] | Potency [12] | outcome [13] | outcome [14] | outcome [15]
active: Potency [5] 12.6 µM

Cc1cc(Cc2cc(Cc3cc(C)cc(C(C)(C)C)c3O)c(C)cc2C)c(O)c(C(C)(C)C)c1
inactive: activity change, negative = inhibition [1] -2.73% [at 7.69 µM] | activity change, negative = inhibition [5] -17.2% [at 2.29 µM] | activity, negative = inhibition [3] -3.85% [at 7.69 µM] | Potency [4] > 46 µM | Potency [8] > 9.22 µM | activity change, negative = inhibition [6] -4.33% [at 11.4 µM] | Potency [9]
active: Potency [16] 3.16 µM

CCN(CC)CCN1C(=O)C(=O)/C(=C(/O)c2c(C)[nH]c(C(=O)OC)c2C)C1c1ccccc1 (stereo not drawn)
inactive: activity change, negative = inhibition [1] 2.47% | activity change, negative = inhibition [2] -8.53% | activity, negative = inhibition [3] -3.34% | Potency [4] > 20.6 µM

CCOC(=O)C1/C(=N\O)CC(C)(O)C(C(=O)OCC)C1c1ccc(N(C)C)cc1 (stereo not drawn)
inactive: activity change, negative = inhibition [1] 6.52% | activity change, negative = inhibition [2] 2.58% | activity, negative = inhibition [3] -4.68% | Potency [4] > 20.6 µM

CN1C(=O)C2(c3ccccc31)C1CCCC=C1C(C#N)=C(N)C2(C#N)C#N (stereo not drawn)
inactive: activity change, negative = inhibition [1] -21.4% | activity change, negative = inhibition [2] -15.5% | activity, negative = inhibition [3] -7.56%

Cc1ccc(N2C(=O)C3ON(c4ccccc4)C(c4ccncc4)C3C2=O)cc1 (stereo not drawn)
inactive: activity change, negative = inhibition [1] 5.13% | activity change, negative = inhibition [2] 9.45% | activity, negative = inhibition [3] -10.5%

COC(=O)c1ccc(-c2sc3nc(N4CCOCC4)c4c(c3c2N)CC(C)(C)OC4)o1
inactive: activity change, negative = inhibition [1] -12.7% | activity change, negative = inhibition [2] -1.53% | activity, negative = inhibition [3] 5.68%

CC(=O)O[C@]12CC[N@+]3(C)CCCC[C@@H]3[C-]1Nc1ccccc12
inactive: activity change, negative = inhibition [1] 2.61% [at 7.69 µM] | activity change, negative = inhibition [5] -11% [at 11.4 µM] | activity, negative = inhibition [3] 1.87% [at 7.69 µM] | Potency [4] > 46 µM | Potency [8] > 9.22 µM | activity change, negative = inhibition [6] 4.94% [at 11.4 µM] | Potency [9]

From PubChem BioAssay (NCATS)
